Giardia FBPA inh = blocks Giardia fructose-bisphosphate aldolase activity; purified Giardia FBPA; AID 2451; 0.71% of 290,000 active; Potency, µM (series often up to 59.6 µM), for inactives: at the highest dose activity, negative = inhibition, usual class: inhibitors; A8B2U2; also: potency is read from the fitted curve at half-maximal effect; % is scaled to controls: 0 for no effect and ±100 for the full control effect; nearly all actives have a fitted effect of over 55% in size
Target sequence (A8B2U2 whole entry, looked up): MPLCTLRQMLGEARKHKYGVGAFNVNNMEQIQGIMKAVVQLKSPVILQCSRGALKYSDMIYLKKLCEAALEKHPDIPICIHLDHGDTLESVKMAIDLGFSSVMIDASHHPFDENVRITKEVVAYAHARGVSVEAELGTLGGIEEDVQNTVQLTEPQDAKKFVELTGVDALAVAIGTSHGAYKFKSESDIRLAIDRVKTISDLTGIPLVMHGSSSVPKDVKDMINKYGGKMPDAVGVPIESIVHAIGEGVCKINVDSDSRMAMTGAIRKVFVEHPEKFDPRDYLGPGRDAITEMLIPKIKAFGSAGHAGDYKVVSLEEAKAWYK
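Giardia FBPA (40 nM reagent) was preincubated 10 min at RT with compound (up to 57.5 uM final), then substrate plus GAPDH/TPI/NAD/arsenate coupling system with diaphorase/resazurin was added; resorufin fluorescence (525/598 nm) was read after 20 min.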
Shiga inhibitor = inhibitors of Shiga toxin in Vero cells; Vero cells, Shiga toxin protein synthesis inhibition reporter; AID 2315; 9.2% of 290,000 active; inhibition, % at 38.7 µM; in the data active = inhibition mostly above about 28%, no sharp cut-off; inactive = mostly below about 43%; also: 0% is about no effect
NS1 inh = influenza NS1 inhibition. AID 2326. 0.4% of 270,000 active. Potency, µM (doses to about 46.1 µM), for the others: top-dose activity, positive = more growth; calls by dose curve; also: potency is read from the fitted curve at half-maximal effect; actives are rising curves; nearly all actives have a fitted effect of over 50% in size
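Read-out: OD600 growth recovery of NS1-expressing budding yeast. Cells grown overnight at 30C in -URA glucose medium, washed, resuspended and diluted 1:100 in 2% galactose assay medium, pH 6.0. Same strain lacking NS1 served as positive control.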
CHX counter = counter-screen for Shiga toxin inhibitors: cycloheximide protein synthesis inhibition; cell reporter, cycloheximide protein synthesis inhibition counterscreen; max response, %; 12% of 300,000 active; AID 2314; in the data active = max response mostly above about 13%, no sharp cut-off; inactive = mostly below about 14%; also: read at 38.3 µM for the half of the compounds with a filed dose; 0% is about no effect
Pf growth 96h = P. falciparum growth inhibition at 96 hours. Potency, µM (highest dose often 28.7 µM), for inactives: at the highest dose activity change, negative = inhibition, hits mostly inhibitors. 6.9% of 320,000 active. AID 504834. P. falciparum luciferase reporter growth, 96 h; also: potency is read from the fitted curve at half-maximal effect; % is scaled to controls: 0 for no effect and ±100 for the full control effect
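Parasite growth measured via integrated firefly luciferase reporter in P. falciparum. Infected erythrocytes at 2% hematocrit, 0.05% parasitemia final were treated 96 hours at 37 C under 5% CO2, and luminescence was read.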
Pf growth 48h = P. falciparum growth inhibition at 48 hours (one generation). 5.9% of 310,000 active. Potency, µM (titrated, usually from 28.7 µM), inactives show at the top dose activity change, negative = inhibition, hits mostly inhibitors. AID 504832. P. falciparum luciferase growth in erythrocytes, 48 h; also: potency is read from the fitted curve at half-maximal effect; % is scaled to controls: 0 for no effect and ±100 for the full control effect
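Parasite viability was followed by luminescence of a genomically integrated firefly luciferase. Cultures held 0.1% parasitemia at 2% hematocrit (final), incubated under 5% CO2 at 37 C.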
The depositor's hits bear a star; i = inactive; ? = inconclusive; . = not tested or not shown; + = active, no number; ! = not active in a repeat; [ ] = dose if it differs, or a comment. The list is not random: actives were taken first. Their share in the collection is about 21%. Unless noted, calls follow the shape of the dose curve; as a rule, active = well fitted curve in the direction sought with a large enough effect; inconclusive = small, poorly fitted or top-dose-only effect, or another doubt; inactive = no such curve, though single readings can be large; an effect the other way counts as inactive or inconclusive.

SMILES | Giardia FBPA inh | Shiga inhibitor | NS1 inh | CHX counter | Pf growth 96h | Pf growth 48h
NC(=O)N/N=C1\CC[C@H](O)C[C@@H]1CC(=O)O | . | . | 0% | . | . | .
COc1ccc(NC(=O)N2CCCC3(CCN(C(=O)c4cc(C(F)(F)F)cc(C(F)(F)F)c4)CC3)C2)cc1 | -2% | . | . | . | . | .
CC(C)(C)NS(=O)(=O)c1ccc(NC(=O)CS(=O)(=O)Cc2ccccc2)cc1 | . | -9 | 0% | -1 | ? | -3%
O=C(CCc1nc(-c2ccccc2)no1)NC1CCCCC1 | 1% | 29 | -17% | 12* | . | 19%
O=C(NCCCN1CCOCC1)c1ccccc1N1C(=O)[C@@H]2Cc3c([nH]c4ccccc34)C(c3cccc(Cl)c3)N2C1=O (stereo partly specified) | -17% | 1 | -2% | -4 | 9.3µM* | ?
Cc1ccsc1/C=N/N1CCN(c2ccccc2)CC1 | 2%[12.9 µM] | 60* | -14% | 71* | 208% | 43%
COc1ccc(-c2nnc(SCCOc3cccc(C)c3)n2N)cc1 | 2% | -5 | -5% | 2 | . | -3%
CCOc1ccc(NC(=O)C(Cc2ccccc2)N2C(=O)c3cccc4cccc(c34)C2=O)cc1 (stereo unspecified) | 1% | -6 | -1% | -3 | ? | ?
CCn1cc(C(=O)O)c(=O)c2cc(F)c(N3CCN(C(=S)NC(=O)c4ccccc4F)CC3)cc21 | ? | 2 | 2% | -1 | 6.6µM* | 4.1µM*
CC1=C/C(=N\NC(=O)c2ccccc2)CC1 | 4% | + | 1% | 43* | 21% | 32%
Cc1occc1C(=O)N/N=C/C=C/c1ccc(N(C)C)cc1 | -11% | 79* | -11% | 53* | 50% | 40%
C(=N/Nc1ccccn1)/c1cccnc1 | . | . | -9% | . | . | .
COc1ccc(CCC(=O)Nc2nccs2)cc1OC | 5% | -5 | -2% | -1 | 6% | -1%
CC[C@]1(O)C[C@H]2CN(CCc3c([nH]c4ccccc34)[C@@](C(=O)OC)(c3cc4c(cc3OC)N(C=O)[C@H]3[C@@](O)(C(=O)OC)[C@H](OC(C)=O)[C@]5(CC)C=CCN6CC[C@]43[C@@H]65)C2)C1 | . | . | . | . | 9.5µM* | 0.085µM*
CC1CCCCN1C(=O)c1ccc(OC2CCN(S(=O)(=O)N(C)C)CC2)cc1 (stereo unspecified) | 5% | 26 | -4% | 26* | 17% | -13%
COc1cccc(Cn2c(=O)ccc3ccccc32)c1 | 6% | 12 | . | 18 | 108% | 34%
COc1ccc(/C=C2\NC(=S)N(CC3CCCO3)C2=O)c(OC)c1 (stereo unspecified) | -13% | 34 | -10% | 23* | 13% | 12%
Cn1c(=O)cc(SCC(=O)NCc2ccco2)c2ccccc21 | -8% | 13 | -4% | -4 | 13% | 75%
CC1N(C)c2cc(NC(=O)c3ccco3)c(P(=O)(Nc3ccc([N+](=O)[O-])cc3)N3CCOCC3)cc2C1(C)C (stereo unspecified) | -22% | 56* | 6% | 24 | 9.3µM* | 5.9µM*
Nc1nc(NCCCN2CCOCC2)nc(Nc2cccc(Cl)c2)c1[N+](=O)[O-] | 0% | 21 | 1% | -3 | ? | 5.9µM*
CCc1nnc(NC(=O)C2CCCN(S(=O)(=O)c3ccc(OC)cc3)C2)s1 (stereo unspecified) | 3% | 72* | 0% | 38* | 34% | 34%
COc1cc(C(O)P(=O)(OCCC(C)C)c2ccc(N(C)C)cc2)cc(OC)c1OC (stereo unspecified) | 2% | -1 | 2% | 3 | ? | -24%
CC(=O)NCCNc1ncncc1-c1ccccc1C | 0% | . | . | . | . | .
COc1ccc(-c2noc(CCC(=O)Nc3cc(OC)ccc3OC)n2)cc1 | -10% | -8 | -31% | -2 | 47% | .
Cc1ccc2c(c1)c1c3n2CC(=C2C(=O)OC(C)(C)OC2=O)NC3CCC1 (stereo unspecified) | ? | 28 | -59% | -1 | 0.19µM* | ?
SMILES | Giardia FBPA inh | Shiga inhibitor | NS1 inh | CHX counter | Pf growth 96h | Pf growth 48h
Cc1ccc(-c2nn(-c3ccccc3)cc2C(=O)N2CCOCC2)cc1 | 3% | -29 | -18% | -3 | 2.3µM* | -19%
CC(=O)N1CCN(C(=O)c2ccc(NS(=O)(=O)c3ccc4c(c3)OCCO4)cc2)CC1 | . | . | . | . | -2% | -2%
Cc1onc(-c2ccccc2Cl)c1C(=O)N1CCc2ccccc2C1 | -14% | -5 | 4% | -2 | ? | ?
CC[C@@]1(O)CC2CN(CCc3c([nH]c4ccccc34)[C@](C(=O)OC)(c3cc4c(cc3OC)N(C)C3[C@@](O)(C(=O)OC)C(OC(C)=O)[C@]5(CC)C=CCN6CC[C@@]43C65)C2)C1 (stereo partly specified) | 10% | . | . | . | 0.54µM* | 0.76µM*
COCCN(C(=O)C(C)C)c1nnc(-c2ccc(C)cc2)s1 | . | 83* | -25% | 29 | 69% | 78%
COc1cccc(C(=O)Nc2ccc3nc4n(c(=O)c3c2)CCCC4)c1 | 4% | 56* | -3% | 23* | 78% | 13%
CC1CN=C(N(C(=S)Nc2ccccc2)c2cccc(C(F)(F)F)c2)S1 (stereo unspecified) | -1% | 33 | -4% | 14* | 3% | 24%
Cc1ccc(Oc2ccc(/C=N/O)cn2)cc1 | 9% | 91* | 5% | 41* | 223% | 173%
Cc1cc(C(F)(F)F)n2nc(C)c(-c3ccc(Cl)cc3)c2n1 | 2% | -28 | 16% | -3 | -100% | 1%
O=C(Nc1nnc(Cc2ccccc2)s1)c1ccco1 | -1% | 62 | -53% | 18 | 139% | .
CCN1C(=O)/C(=C/c2cccs2)N(C)C1=S | 1% | 10 | 2% | 0 | 1.7µM* | .
Oc1ccc(C2CNCc3sccc32)cc1O (stereo unspecified) | -7% | . | 4% | . | ? | 13µM*
O=C1c2ccccc2CN2C(=O)c3ccccc3CN12 | . | -4 | 0% | -1 | 3.7µM*! | -1%
O=C(O)C1(O)C[C@H](O)C(O)[C@@H](O)C1 (stereo partly specified) | -1% | . | . | . | -1% | -8%
COc1ccc(CNC(=O)CCNS(=O)(=O)c2ccc3c(c2)oc(=O)n3C)cc1 | . | 2 | 0% | -2 | 12µM* | -3%
CC(=O)C(C)Oc1ccc2c3c(c(=O)oc2c1)CCCC3 (stereo unspecified) | -6% | 70 | -32% | 8 | 22% | 39%
Cc1cc(NCc2ccccn2)n2ncc(-c3ccccc3)c2n1 | -10% | 70* | -12% | 44* | -69% | 193%
O=C1COc2ccc(C(=O)COC(=O)c3cc(S(=O)(=O)N4CCOCC4)ccc3F)cc2N1 | -9% | -15 | -11% | -5 | 14% | ?
O=C1NC(=S)N(c2ccc(F)cc2)C(=O)/C1=C/c1ccccc1O | 5% | 37 | -2% | 12* | 35% | .
O=S(=O)(c1ccccc1)N1CCC2(CCN(Cc3ccncc3)CC2)CC1 | -2% | . | . | . | . | .
Cc1c(Cl)ccc2sc(NC(=O)C3CC3)nc12 | 9% | 28* | -48% | 18* | 34% | 25%
CCN(CC)c1ccc(C(=C2C=CC(=[N+](CC)CC)C=C2)c2ccccc2)cc1 | 18µM* | -25 | . | -20 | . | .
COc1ccc(CNC(=S)Nc2cccc(OC)c2)cc1 | 4% | 9 | 10% | -3 | ? | 0%
Cc1ccc(NS(=O)(=O)c2c(C(=O)N3CCCCCC3)c(C)n(C)c2C)cc1C | . | -5 | -7% | -4 | 20% | -4%

Source: PubChem
